Laboratory results as given in PubChem BioAssay (EPA / NIEHS).
Active and inactive are the calls of the source. How the source made its calls: active means hit-call score of the fitted dose curve at least 0.9, where 1 is the maximum; inactive means score below 0.9.

Assays:
[1] = target: Bile acid receptor (Homo sapiens) (UniProt Q96RI1); assay: ATG_IR1_CIS: Attagene CIS-FACTORIAL HepG2 Assay for human Nuclear Receptor Subfamily 1 Group H Member 4 (NR1H4), IR1 submotif (AID 2282946); settings: IR1 reporter transcription, actives raise or lower the signal
Outline: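 Fluorescence of capillary-separated, HpaI-digested RT-PCR reporter products gave IR1-element mRNA induction in HepG2 cells 24 h after dosing. Endogenous transcription factors drove the cis-regulated reporters; activity was fitted bidirectionally against DMSO.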

[2] = ATG_GRE_CIS: Attagene CIS-FACTORIAL HepG2 Assay for human Glucocorticoid Response Elements (GRE) (AID 2282947); settings: HepG2 GRE cis-reporter, Attagene multiplex mRNA; actives raise or lower the signal
Outline: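 Fluorescence intensity of reporter-specific cDNA fragments, separated by capillary electrophoresis, provides the signal. Constructs carry cis-regulating promoters in transiently transfected HepG2 liver cells; 24 h incubation; fitting is bidirectional against DMSO.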

[3] = ATG_ISRE_CIS: Attagene CIS-FACTORIAL HepG2 Assay for human Interferon Regulatory Factor 1 (IRF1) binding to an Interferon-Stimulated Response Element (ISRE) (AID 2282948); settings: HepG2 ISRE cis-reporter (Attagene), mRNA transcription readout; actives raise or lower the signal
Outline: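 Uses HepG2 liver cells transfected with cis-regulated reporters and measures mRNA 24 h post-dosing through RT-PCR, primer-extension labelling and capillary electrophoresis, with DMSO as negative control.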

[4] = ATG_M_32_CIS: Attagene CIS-FACTORIAL HepG2 Assay for M32 Transcription Factor (Internal Marker) (AID 2282949); settings: HepG2 Attagene cis-factorial M32 reporter, mRNA; actives raise or lower the signal;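 further: background control marker of the multiplexed CIS panel rather than a real target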
Outline: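 HepG2 human liver cells transiently transfected with cis-promoter-driven multiple reporter transcription units, dosed 24 h. Reporter mRNA quantified by RT-PCR, FAM-labelled primer extension, HpaI digest and capillary electrophoresis; bidirectional fit versus DMSO baseline.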

[5] = ATG_M_06_CIS: Attagene CIS-FACTORIAL HepG2 Assay for M06 Transcription Factor (Internal Marker) (AID 2282950); settings: HepG2 Attagene CIS-FACTORIAL M06 internal marker reporter; actives raise or lower the signal
Outline: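 HepG2 cells transiently transfected with cis-regulated multiple reporter transcription units were exposed to chemical for 24 h; reporter mRNA was quantified by RT-PCR, 6-FAM primer labelling, HpaI digestion and capillary electrophoresis, fitted bidirectionally against DMSO.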

[6] = target: Hepatocyte nuclear factor 6 (Homo sapiens) (UniProt Q9UBC0); assay: ATG_HNF6_CIS: Attagene CIS-FACTORIAL HepG2 Assay for human Hepatocyte Nuclear Factor 6 (HNF6) (AID 2282952); settings: HepG2 Attagene cis-factorial HNF6 reporter transcription; actives raise or lower the signal
Outline: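 Endogenous factor activity read in transiently transfected HepG2 via promoter-regulated reporter transcripts. RNA harvested 24 h post-dosing, reverse-transcribed, PCR-amplified, FAM-labelled, HpaI-digested and resolved by capillary electrophoresis; fitted in both directions against DMSO.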

[7] = target: Heat shock factor protein 1 (Homo sapiens) (UniProt Q00613); assay: ATG_HSE_CIS: Attagene CIS-FACTORIAL HepG2 Assay for human Heat Shock Transcription Factor 1 (HSE) (AID 2282953); settings: HepG2 HSE cis-reporter, Attagene RNA transcription; actives raise or lower the signal
Outline: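 HepG2 cells transiently transfected with multiple reporter transcription units under cis-regulatory promoter control, measuring endogenous transcription factor activity. After 24 h chemical exposure, reporter mRNA quantified by RT-PCR, fluorescent labelling, HpaI digestion and capillary electrophoresis; bidirectional fit versus DMSO.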

[8] = ATG_MRE_CIS: Attagene CIS-FACTORIAL HepG2 Assay for human Metal Responsive Element (MRE) (AID 2282954); settings: HepG2 MRE cis-reporter transcription, Attagene multiplex; actives raise or lower the signal
Outline: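 Measured here is mRNA induction from an MRE cis-element reporter in HepG2 after 24 h, quantified by fluorescence of labelled RT-PCR products on capillary electrophoresis; gain- and loss-of-signal fits use DMSO as baseline.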

[9] = ATG_PBREM_CIS: Attagene CIS-FACTORIAL HepG2 Assay for human Phenobarbital-responsive Enhancer Module (PBREM) (AID 2282955); settings: HepG2 PBREM cis-reporter, Attagene multiplexed transcription; actives raise or lower the signal
Outline: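 Reporter mRNA read by RT-PCR, 6-FAM primer extension, HpaI digestion and capillary electrophoresis. Transfected HepG2 cells, 24 h compound exposure. Gain or loss of signal fitted bidirectionally relative to DMSO baseline.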

[10] = target: Hypoxia-inducible factor 1-alpha (Homo sapiens) (UniProt Q16665); assay: ATG_HIF1a_CIS: Attagene CIS-FACTORIAL HepG2 Assay for human Hypoxia Inducible Factor 1 (HIF1A) (AID 2282951); settings: HepG2 Attagene cis-factorial HIF1a reporter transcription; actives raise or lower the signal
Outline: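 RT-PCR/capillary electrophoresis fluorescence readout of reporter transcripts from endogenous-TF-driven cis elements in transfected HepG2 cells, 24 h exposure; activity fitted in both directions against DMSO controls.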

Chain of Hypoxia-inducible factor 1-alpha (Homo sapiens) (Q16665 whole entry, looked up): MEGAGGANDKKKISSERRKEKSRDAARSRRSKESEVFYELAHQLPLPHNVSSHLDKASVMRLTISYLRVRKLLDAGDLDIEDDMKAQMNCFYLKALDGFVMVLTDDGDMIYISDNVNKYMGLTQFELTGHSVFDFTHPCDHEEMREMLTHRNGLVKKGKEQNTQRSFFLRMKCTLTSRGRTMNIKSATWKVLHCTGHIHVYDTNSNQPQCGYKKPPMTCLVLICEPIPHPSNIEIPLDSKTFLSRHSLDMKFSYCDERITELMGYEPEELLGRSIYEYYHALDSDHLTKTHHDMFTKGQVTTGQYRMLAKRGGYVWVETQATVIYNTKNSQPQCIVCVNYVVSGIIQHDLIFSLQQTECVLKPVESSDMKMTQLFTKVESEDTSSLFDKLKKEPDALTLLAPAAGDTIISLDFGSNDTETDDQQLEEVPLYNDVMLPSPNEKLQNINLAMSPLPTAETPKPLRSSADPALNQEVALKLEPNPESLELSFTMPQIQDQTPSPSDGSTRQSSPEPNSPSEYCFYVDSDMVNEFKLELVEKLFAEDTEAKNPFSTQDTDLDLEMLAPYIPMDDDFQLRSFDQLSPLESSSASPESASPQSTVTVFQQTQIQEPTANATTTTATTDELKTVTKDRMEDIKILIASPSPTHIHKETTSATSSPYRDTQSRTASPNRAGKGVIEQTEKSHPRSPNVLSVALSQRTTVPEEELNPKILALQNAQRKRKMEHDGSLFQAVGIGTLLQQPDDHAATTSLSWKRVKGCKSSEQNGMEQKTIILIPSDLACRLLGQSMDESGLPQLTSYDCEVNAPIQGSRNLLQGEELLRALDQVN
Chain of Heat shock factor protein 1 (Homo sapiens) (Q00613 whole entry, looked up): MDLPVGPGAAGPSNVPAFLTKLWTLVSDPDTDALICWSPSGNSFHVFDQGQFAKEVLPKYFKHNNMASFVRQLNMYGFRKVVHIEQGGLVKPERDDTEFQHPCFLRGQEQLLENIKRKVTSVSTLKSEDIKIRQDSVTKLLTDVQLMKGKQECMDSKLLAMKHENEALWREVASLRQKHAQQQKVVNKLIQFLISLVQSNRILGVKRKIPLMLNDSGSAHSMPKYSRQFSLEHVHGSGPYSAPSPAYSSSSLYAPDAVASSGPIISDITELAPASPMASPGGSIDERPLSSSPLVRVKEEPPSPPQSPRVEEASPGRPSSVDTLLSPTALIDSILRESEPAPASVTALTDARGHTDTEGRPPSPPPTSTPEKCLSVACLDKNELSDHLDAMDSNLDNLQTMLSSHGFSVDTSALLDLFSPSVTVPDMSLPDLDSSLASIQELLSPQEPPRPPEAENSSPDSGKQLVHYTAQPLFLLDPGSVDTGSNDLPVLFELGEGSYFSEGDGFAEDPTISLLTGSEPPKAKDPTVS
Chain of Bile acid receptor (Homo sapiens) (Q96RI1 whole entry, looked up): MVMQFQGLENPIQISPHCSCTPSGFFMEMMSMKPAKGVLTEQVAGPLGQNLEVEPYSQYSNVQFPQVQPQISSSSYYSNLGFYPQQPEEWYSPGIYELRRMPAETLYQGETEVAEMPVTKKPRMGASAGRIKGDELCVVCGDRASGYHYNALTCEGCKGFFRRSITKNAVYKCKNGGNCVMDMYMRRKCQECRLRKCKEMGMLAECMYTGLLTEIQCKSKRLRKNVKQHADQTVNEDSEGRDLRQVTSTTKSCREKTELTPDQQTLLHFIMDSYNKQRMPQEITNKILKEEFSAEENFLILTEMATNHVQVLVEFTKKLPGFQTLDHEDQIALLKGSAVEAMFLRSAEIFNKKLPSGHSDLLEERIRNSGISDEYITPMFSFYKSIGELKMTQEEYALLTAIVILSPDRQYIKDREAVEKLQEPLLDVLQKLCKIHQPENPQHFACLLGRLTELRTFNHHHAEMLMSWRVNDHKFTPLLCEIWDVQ
Chain of Hepatocyte nuclear factor 6 (Homo sapiens) (Q9UBC0 whole entry, looked up): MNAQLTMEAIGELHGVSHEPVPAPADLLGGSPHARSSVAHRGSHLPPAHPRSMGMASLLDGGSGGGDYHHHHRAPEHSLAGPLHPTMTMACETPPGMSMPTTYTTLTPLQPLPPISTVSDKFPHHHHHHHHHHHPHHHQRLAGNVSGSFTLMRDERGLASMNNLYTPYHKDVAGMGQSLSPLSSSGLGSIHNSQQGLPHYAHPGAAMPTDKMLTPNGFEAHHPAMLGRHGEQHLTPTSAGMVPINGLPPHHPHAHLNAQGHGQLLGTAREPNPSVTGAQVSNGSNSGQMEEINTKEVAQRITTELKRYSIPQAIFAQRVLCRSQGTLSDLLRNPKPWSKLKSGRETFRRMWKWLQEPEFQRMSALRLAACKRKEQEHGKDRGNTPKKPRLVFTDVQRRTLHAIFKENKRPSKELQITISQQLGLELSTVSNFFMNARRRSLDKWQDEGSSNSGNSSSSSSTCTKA

Compound	outcome [1]	outcome [2]	outcome [3]	outcome [4]	outcome [5]	outcome [6]	outcome [7]	outcome [8]	outcome [9]	outcome [10]	AC50 [3]	AC50 [1]	AC50 [8]	AC50 [10]	AC50 [2]
C[C@H](CCC(=O)NCC(=O)O)[C@H]1CC[C@H]2[C@@H]3[C@H](O)C[C@@H]4C[C@H](O)CC[C@]4(C)[C@H]3C[C@H](O)[C@]12C	inactive	inactive	inactive	inactive	inactive	inactive	inactive	inactive							
C1CCOC1	inactive	inactive	inactive	inactive	inactive	inactive	inactive	inactive	inactive						
C1CCCCC1	inactive	inactive	inactive	inactive		inactive	inactive	inactive	inactive	inactive					
CC=CC=CCOC(=O)C(C)C	inactive	inactive		inactive	inactive	inactive	inactive	inactive	inactive		100 µM (active)				
Clc1ccc(C(c2ccccc2Cl)C(Cl)Cl)cc1 (configuration not stated)		inactive		inactive	inactive	inactive	inactive		inactive		60.9 µM (active)	43.8 µM (active)	171 µM (active)		
CC(=O)O[C@@H]1CC2CCC1(C)C2(C)C (some centres not stated)	inactive	inactive	inactive	inactive		inactive	inactive	inactive	inactive	inactive					
CCCCCCCCN1CCCC1=O	inactive	inactive	inactive		inactive	inactive	inactive	inactive	inactive					147 µM (active)	
CCc1cc(C(C)(C)C)c(O)c(C(C)(C)C)c1	inactive	inactive	inactive	inactive		inactive	inactive	inactive	inactive	inactive					
NC(=S)NNC(N)=S	inactive	inactive	inactive		inactive	inactive	inactive	inactive							
CCC1CCCCC1	inactive	inactive	inactive	inactive		inactive	inactive	inactive	inactive						
CCC(C)S (configuration not stated)	inactive	inactive	inactive		inactive	inactive	inactive	inactive	inactive	inactive					
CCCC1O[C@@H]2C[C@H]3[C@@H]4CCC5=CC(=O)C=C[C@]5(C)[C@H]4[C@@H](O)C[C@]3(C)[C@]2(C(=O)CO)O1 (some centres not stated)				inactive	inactive	inactive	inactive		inactive		137 µM (active)	100 µM (active)			0.0815 µM (active)
CCCCCCC(=O)c1ccccc1	inactive		inactive	inactive		inactive	inactive	inactive	inactive	inactive					
C[C@H]1C[C@@H](O)CC(C)(C)C1	inactive	inactive	inactive		inactive	inactive		inactive	inactive						
CC(C)C(OC(=O)c1ccccc1)C(C)(C)COC(=O)c1ccccc1 (configuration not stated)	inactive		inactive	inactive	inactive	inactive	inactive	inactive	inactive	inactive					
CC(=O)OCCCc1ccccc1	inactive		inactive	inactive	inactive	inactive	inactive	inactive							
C[N+](C)(C)CCCCCC[N+](C)(C)C	inactive		inactive	inactive	inactive	inactive	inactive	inactive	inactive						
